# Reference: PubChem BioAssay (EPA / NIEHS)
# The source made the active and inactive calls. Rule for the calls: active = hit-call score of the fitted dose curve at least 0.9, where 1 is the maximum; inactive = score below 0.9.
# Assays:
# [1] = APR_HepG2_CellCycleArrest_24hr: Apredica 24-hour HepG2 Assay for Cell Cycle Arrest (AID 2282905); details: imaging, actives raise or lower the signal;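 note: cell cycle arrest scored as ratio of 2N to 4N nuclear DNA content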
# How it was run: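 Compounds at 0.39–200 uM (0.5% DMSO) for 24 h, then fixed and Hoechst 33342 stained. Cell-cycle analysis of nuclear DNA content by high-content imaging, fitted bidirectionally versus DMSO.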
# [2] = APR_HepG2_NuclearSize_24hr: Apredica 24-hour HepG2 Assay for Nuclear Size (AID 2282907); details: high-content imaging, actives raise or lower the signal
# How it was run: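 HepG2 cells exposed 24 h to compounds at 0.39–200 uM (0.5% DMSO), fixed, Hoechst 33342 stained and imaged at 20x; nuclear diameter measured by automated image analysis, fitted bidirectionally against DMSO controls.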
# [3] = APR_HepG2_CellLoss_24hr: Apredica 24-hour HepG2 Assay for Cell Loss (AID 2282908); details: high-content imaging;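 for AC50: fit in both directions so a hit may be cell loss or gain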
# How it was run: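 HepG2 cells exposed 24 hr to 0.39–200 uM compound in duplicate at 0.5% v/v final DMSO. Cells fixed in 3.7% formaldehyde and Hoechst 33342-stained. Cell number came from nuclear imaging at 20x. Bidirectional fit versus DMSO.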
# [4] = APR_HepG2_MicrotubuleCSK_24hr: Apredica 24-hour HepG2 Assay for Microtubule CSK Stabilty (AID 2282909); details: HepG2 microtubule cytoskeleton imaging, actives raise or lower the signal
# How it was run: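 HepG2 cells were treated 24 hr with compound at 0.39–200 uM in duplicate (0.5% DMSO final), then fixed and permeabilized. Alpha-tubulin immunofluorescence was imaged by high-content microscopy, with bidirectional fitting against DMSO and taxol as positive control.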
# [5] = APR_HepG2_MitoticArrest_24hr: Apredica 24-hour HepG2 Assay for Mitotic Arrest (AID 2282910); details: high-content imaging, actives raise or lower the signal
# How it was run: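 HepG2 human liver cells were exposed to compounds at 0.39–200 uM (10 concentrations, duplicate) in 0.5% v/v DMSO for 24 hr, then fixed and immunostained for phospho-histone H3 with Hoechst 33342. Mitotic arrest came from HCS fluorescent imaging, fitted bidirectionally against DMSO.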
# [6] = APR_HepG2_MitoMembPot_24hr: Apredica 24-hour HepG2 Assay for Mitochondrial Membrane Potential (AID 2282911); details: imaging, actives raise or lower the signal
# How it was run: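 HepG2 cells exposed 24 h to 0.39–200 uM compounds in duplicate, 0.5% v/v DMSO final. MitoTracker Red CMXRos 250 nM loaded 30 min before formaldehyde fixation; high-content imaging at 20x, bidirectional fit versus DMSO.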
# [7] = APR_HepG2_MitoMass_24hr: Apredica 24-hour HepG2 Assay for Mitochondrial Mass (AID 2282912); details: high-content imaging, actives raise or lower the signal
# How it was run: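 HepG2 cells exposed 24 hr to 0.39–200 uM compound, 0.5% v/v DMSO, in duplicate. Stained before fixation with 250 nM MitoTracker Red CMXRos for 30 min, then imaged at 20x with Hoechst nuclei. Fitted in both directions against DMSO.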
# [8] = APR_HepG2_p53Act_24hr: Apredica 24-hour HepG2 Assay for p53 Activation (AID 2282913); details: high-content imaging, actives raise or lower the signal;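 note: p53 protein immunofluorescence averaged per cell in HepG2 with Hoechst nuclei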
# How it was run: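 HepG2 cells exposed 24 h to compounds at 0.39–200 uM in duplicate, 0.5% v/v DMSO final; fixed, permeabilized, stained with anti-p53 antibody and Hoechst 33342; fluorescence imaging; bidirectional curve fit versus DMSO.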
# [9] = APR_HepG2_CellCycleArrest_72hr: Apredica 72-hour HepG2 Assay for Cell Cycle Arrest (AID 2282914); details: high-content imaging, actives raise or lower the signal
# How it was run: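 HepG2 cells exposed 72 h in duplicate to 0.39–200 uM compound, 0.5% DMSO final. Formaldehyde-fixed, Hoechst 33342-stained nuclei imaged at 20x, six fields per well; DNA content per valid cell quantified by cell-cycle image analysis, bidirectional fit versus DMSO.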
# [10] = APR_HepG2_CellLoss_72hr: Apredica 72-hour HepG2 Assay for Cell Loss (AID 2282915); details: high-content imaging
# How it was run: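 HepG2 cells were exposed for 72 hr to compounds at 0.39–200 uM (ten concentrations, duplicate) in 0.5% v/v final DMSO. Nuclei were stained with Hoechst 33342 after 3.7% formaldehyde fixation, imaged at 20x, and counted; fits bidirectional versus DMSO.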
# [11] = APR_HepG2_MitoticArrest_72hr: Apredica 72-hour HepG2 Assay for Mitotic Arrest (AID 2282918); details: high-content imaging, actives raise or lower the signal
# How it was run: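 HepG2 cells treated 72 h at 0.39–200 uM, 0.5% DMSO final; formaldehyde-fixed, stained with Hoechst 33342 and phospho-histone H3 antibody, imaged by high-content fluorescence; bidirectional fit versus DMSO.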
# [12] = APR_HepG2_MicrotubuleCSK_72hr: Apredica 72-hour HepG2 Assay for Microtubule CSK Stabilty (AID 2282919); details: HepG2 microtubule cytoskeleton, high-content imaging, actives raise or lower the signal
# How it was run: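 HepG2 human liver cells were dosed for 72 h at ten concentrations from 0.39 to 200 uM in duplicate (0.5% v/v DMSO final). Fixed, permeabilized cells were immunostained for alpha-tubulin (Cy5) with a Hoechst counterstain and imaged at 20x.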
# [13] = APR_HepG2_P-H2AX_24hr: Apredica 24-hour HepG2 Assay for H2AX Phosphorylation (AID 2282920); details: high-content imaging, actives raise or lower the signal
# How it was run: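 HepG2 cells dosed 24 h at 0.39–200 uM (10 points, duplicate, 0.5% DMSO final). Formaldehyde-fixed and permeabilized, then immunostained for phospho-H2A.x with Hoechst. Fluorescence quantified by high-content imaging, fitted bidirectionally versus DMSO.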
# [14] = APR_HepG2_StressKinase_24hr: Apredica 24-hour HepG2 Assay for Stress Kinase (AID 2282922); details: HepG2 stress kinase (phospho-c-Jun) imaging, actives raise or lower the signal
# How it was run: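 HepG2 cells exposed 24 hr to compound at 0.39–200 uM (10 concentrations, duplicate), 0.5% v/v DMSO final. Fixed in 3.7% formaldehyde, permeabilized with Triton X-100, immunolabeled for phospho-c-Jun with Hoechst 33342; HCS fluorescence imaging, bidirectional fit versus DMSO.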
# [15] = APR_HepG2_p53Act_72hr: Apredica 72-hour HepG2 Assay for p53 Activation (AID 2282923); details: high-content imaging, actives raise or lower the signal;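 note: average cellular p53 protein immunofluorescence intensity in HepG2 cells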
# How it was run: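 HepG2 cells exposed 72 h to 0.39–200 uM in 0.5% DMSO, duplicates. Fixed, permeabilized cells immunostained for p53 (Cy5) with Hoechst; imaged at 20x, fluorescence analyzed bidirectionally against DMSO.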
# [16] = APR_HepG2_NuclearSize_72hr: Apredica 72-hour HepG2 Assay for Nuclear Size (AID 2282925); details: high-content imaging, actives raise or lower the signal
# How it was run: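 HepG2 cells were exposed to compounds at ten concentrations from 0.39 to 200 uM (duplicate, 0.5% DMSO final) for 72 hr. After fixation in 3.7% formaldehyde, nuclei were stained with Hoechst 33342 (2 ug/mL) and imaged at 20x.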
# [17] = APR_HepG2_StressKinase_72hr: Apredica 72-hour HepG2 Assay for Stress Kinase (AID 2282921); details: HepG2 stress kinase (phospho-c-Jun) imaging, actives raise or lower the signal
# How it was run: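 HepG2 cells treated 72 hr with 0.39–200 uM compound, 0.5% v/v DMSO, duplicate wells. After formaldehyde fixation and Triton permeabilization, stained with anti-phospho-c-Jun (1:500) and Cy3 secondary, imaged at 20x. Fitted in both directions against DMSO.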
# [18] = APR_HepG2_MitoMass_72hr: Apredica 72-hour HepG2 Assay for Mitochondrial Mass (AID 2282924); details: high-content imaging, actives raise or lower the signal;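 note: MitoTracker Red CMXRos stain intensity per cell imaged as mitochondrial mass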
# How it was run: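 HepG2 cells were exposed for 72 hr to compounds at 0.39–200 uM (ten concentrations, duplicate, 0.5% v/v DMSO final). Live cells were stained with 250 nM MitoTracker Red CMXRos for 30 min, then fixed in 3.7% formaldehyde and imaged by HCS fluorescence.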
# [19] = APR_HepG2_P-H2AX_72hr: Apredica 72-hour HepG2 Assay for H2AX Phosphorylation (AID 2282916); details: imaging, actives raise or lower the signal;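 note: phospho-histone H2A.x immunostain intensity per cell marking DNA damage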
# How it was run: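 HepG2 cells treated 72 h at 0.39–200 uM, 0.5% DMSO final, duplicates. Formaldehyde-fixed, Triton-permeabilised, immunostained for phospho-H2A.x with Hoechst; fluorescence imaged at 20x, bidirectional fit versus DMSO.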
# [20] = APR_HepG2_MitoMembPot_72hr: Apredica 72-hour HepG2 Assay for Mitochondrial Membrane Potential (AID 2282917); details: imaging, actives raise or lower the signal
# How it was run: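 HepG2 cells exposed 72 h to compounds at 0.39–200 uM (0.5% v/v DMSO, duplicates); MitoTracker Red CMXRos 250 nM loaded 30 min before 3.7% formaldehyde fixation, imaged by HCS fluorescence. Bidirectional fit versus DMSO.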
smiles,measurement,setting,value
CC(C)c1cccc(C(C)C)c1N1C(=O)c2ccc(O)cc2C1=O,AC50,[1],6.15 µM (active)
same,outcome,[2],inactive
same,AC50,[3],87.5 µM (active)
same,outcome,[4],inactive
same,AC50,[5],4.05 µM (active)
same,AC50,[6],32.7 µM (active)
same,AC50,[7],164 µM (active)
same,AC50,[8],46.7 µM (active)
same,AC50,[9],7.16 µM (active)
same,AC50,[10],57.7 µM (active)
same,AC50,[11],6.04 µM (active)
same,AC50,[12],14.8 µM (active)
same,AC50,[13],44 µM (active)
same,AC50,[14],8.52 µM (active)
same,AC50,[15],3.01 µM (active)
same,outcome,[16],inactive
O=C(O)CC(O)C(=O)O (stereo unspecified),outcome,[1],inactive
same,outcome,[2],inactive
same,outcome,[3],inactive
same,outcome,[4],inactive
same,outcome,[5],inactive
same,outcome,[6],inactive
same,outcome,[7],inactive
same,outcome,[8],inactive
same,outcome,[9],inactive
same,outcome,[10],inactive
same,outcome,[11],inactive
same,outcome,[12],inactive
same,outcome,[13],inactive
same,outcome,[17],inactive
same,outcome,[14],inactive
same,outcome,[15],inactive
same,outcome,[18],inactive
same,outcome,[16],inactive
CCCCCCc1ccc(O)cc1O,AC50,[1],89.8 µM (active)
same,outcome,[2],inactive
same,AC50,[3],103 µM (active)
same,outcome,[4],inactive
same,AC50,[5],95.4 µM (active)
same,AC50,[6],46.1 µM (active)
same,AC50,[7],125 µM (active)
same,AC50,[8],104 µM (active)
same,outcome,[9],inactive
same,AC50,[10],71.5 µM (active)
same,AC50,[11],33.7 µM (active)
same,outcome,[12],inactive
same,AC50,[13],101 µM (active)
same,outcome,[17],inactive
same,AC50,[14],158 µM (active)
same,outcome,[15],inactive
same,outcome,[16],inactive
CC(C)=CCC/C(C)=C/CO,outcome,[1],inactive
same,outcome,[2],inactive
same,outcome,[3],inactive
same,outcome,[4],inactive
same,outcome,[5],inactive
same,outcome,[6],inactive
same,outcome,[7],inactive
same,outcome,[8],inactive
same,outcome,[9],inactive
same,AC50,[10],81.1 µM (active)
same,outcome,[11],inactive
same,outcome,[12],inactive
same,outcome,[13],inactive
same,outcome,[17],inactive
same,outcome,[14],inactive
same,AC50,[15],107 µM (active)
same,outcome,[18],inactive
same,outcome,[16],inactive
O=C(O)CCN(C1(C(=O)NO)CCCC1)S(=O)(=O)c1ccc(Oc2ccc(F)cc2)cc1,outcome,[1],inactive
same,outcome,[2],inactive
same,outcome,[3],inactive
same,outcome,[5],inactive
same,outcome,[6],inactive
same,outcome,[7],inactive
same,outcome,[8],inactive
same,outcome,[9],inactive
same,outcome,[10],inactive
same,outcome,[19],inactive
same,outcome,[20],inactive
same,outcome,[11],inactive
same,outcome,[12],inactive
same,outcome,[13],inactive
same,outcome,[17],inactive
same,outcome,[14],inactive
same,outcome,[15],inactive
same,outcome,[16],inactive
CC(C)CCO,outcome,[1],inactive
same,outcome,[2],inactive
same,outcome,[3],inactive
same,outcome,[4],inactive
same,outcome,[5],inactive
same,outcome,[6],inactive
same,outcome,[7],inactive
same,outcome,[8],inactive
same,outcome,[9],inactive
same,outcome,[10],inactive
same,outcome,[20],inactive
same,outcome,[11],inactive
same,outcome,[12],inactive
same,outcome,[13],inactive
same,outcome,[14],inactive
same,outcome,[15],inactive
same,outcome,[16],inactive
Cc1ccc(O)cc1,outcome,[1],inactive
same,outcome,[2],inactive
same,outcome,[3],inactive
same,outcome,[4],inactive
same,outcome,[5],inactive
same,outcome,[6],inactive
same,outcome,[7],inactive
same,outcome,[8],inactive
same,outcome,[9],inactive
same,outcome,[10],inactive
same,outcome,[11],inactive
same,outcome,[12],inactive
same,outcome,[13],inactive
same,outcome,[14],inactive
same,outcome,[15],inactive
same,outcome,[18],inactive
same,outcome,[16],inactive
